Active and inactive are the calls of the source. The call rests on the fitted dose curve; in most records, active means well fitted curve in the direction sought with a large enough effect; inactive means no such curve, though single readings can be large or run the other way.
The compounds below were run against Pyruvate kinase PKM (Homo sapiens) (UniProt P14618) (assay: qHTS for Activators of Human Muscle Isoform 2 Pyruvate Kinase: Extended Characterization Using A Lactate Dehydrogenase (LDH) Assay Probe 2). Conditions: purified hPK-M2, LDH-coupled NADH fluorescence kinetic.
From the text: Human pyruvate kinase muscle 2 (hPK-M2)enzyme was supplied as a highly purified (>95% pure) preparation from Harvard Medical School and a secondary assay was used to evaluate compounds. This assay couples the formation of pyruvate from hPK-M2 using lactate dehydrogenase (LDH) and NADH. The depletion of NADH is followed in a fluorescent-based kinetic assay that follows the formation of pyruvate to lactate, as catalyzed LDH (described by Hannaert et al., 2002)1 Pyruvate kinase substrates, PEP and ADP, were present in the assay at 0.1 mM and 4 mM respectively. In this kinetic assay initial rates were determined by following the fluorescence of NADH depletion. NIH Chemical Genomics Center [NCGC] NIH Molecular Libraries Probe Centers Network [MLPCN] MLPCN Grant: MH085679 Assay Submitter (PI): Matthew G. Vander Heiden, Harvard Medical School
Three uL of substrate mix (final concentration, 50 mM Tris-Cl pH 8.0, 200 mM KCl, 15 mM MgCl2, 0.1 mM PEP, 4.0 mM ADP, and 0.2 mM NADH) was dispensed into black-solid 1536 well plates. 23 nL of compounds were delivered by a pin tool and 1 uL of enzyme mix (final concentrations, 10 nM hPK-M2 and 1 uM of LDH) was added. Plates were immediately placed in ViewLux (Perkin Elmer) and NADH fluorescence was determined at 30 second exposure intervals for between 3 and 6 minutes. Data were normalized to the uninhibited and EC100 activation using known activators such as fructose-bis-phosphate.

Chain of Pyruvate kinase PKM (Homo sapiens) (P14618 whole entry, looked up, canonical isoform): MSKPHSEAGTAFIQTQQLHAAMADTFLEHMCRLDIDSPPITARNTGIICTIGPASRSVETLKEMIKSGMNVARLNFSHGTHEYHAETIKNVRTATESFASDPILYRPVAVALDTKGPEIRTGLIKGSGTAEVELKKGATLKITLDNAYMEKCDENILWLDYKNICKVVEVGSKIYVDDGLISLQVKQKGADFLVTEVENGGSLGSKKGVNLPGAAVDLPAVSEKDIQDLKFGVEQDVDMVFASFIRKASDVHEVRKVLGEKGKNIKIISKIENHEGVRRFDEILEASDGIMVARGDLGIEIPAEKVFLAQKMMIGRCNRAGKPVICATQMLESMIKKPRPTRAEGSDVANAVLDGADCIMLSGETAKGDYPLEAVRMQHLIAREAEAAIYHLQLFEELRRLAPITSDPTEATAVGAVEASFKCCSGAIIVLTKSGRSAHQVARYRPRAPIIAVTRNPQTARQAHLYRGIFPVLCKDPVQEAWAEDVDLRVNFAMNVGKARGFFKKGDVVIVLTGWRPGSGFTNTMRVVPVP

Potency, active:
O=S(=O)(c1ccc2c(c1)OCCO2)N1CCN(S(=O)(=O)c2c(F)cccc2F)CC1 178 nM
COc1cccc(Cn2ncc3c4sc(S(C)=O)cc4n(C)c3c2=O)c1 (stereo not drawn) 410 nM
Cc1ccc(NS(=O)(=O)c2ccc3c(c2)CCC(=O)N3)cc1C 146 nM
